# Results from PubChem BioAssay (NCATS).
# Inconclusive results are not listed. Where a call stands in place of a potency, no number is given. The source made the active and inactive calls. Unless noted, calls follow the shape of the dose curve; as a rule, active = well fitted inhibition curve with a large enough effect; inconclusive = small, poorly fitted or top-dose-only effect; inactive = flat fitted curve, though single readings scatter.
# Assays:
# 7G8 = test: qHTS profiling for inhibitors of Plasmodium falciparum proliferation (AID 504749); also: nearly all actives have a fitted effect of over 60% in size; also: potency is read from the fitted curve at half-maximal effect; conditions: P. falciparum in erythrocytes, SYBR Green DNA, 72 h; series mostly up to 12.8 µM
# In short: (§1)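 Three-day growth assay of blood-stage parasites in erythrocytes (0.3% parasitemia, 2.5% hematocrit) at 37 C, 5% CO2, quantified by SYBR Green DNA staining after overnight detergent lysis.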
# CP215 = test: as above; conditions: P. falciparum in erythrocytes, SYBR Green DNA, 72 h; series mostly up to 12.8 µM
# In short: as §1
# CP247 = test: as above; conditions: P. falciparum in erythrocytes, SYBR Green DNA, 72 h; series mostly up to 12.8 µM
# In short: as §1
# CP297 = test: as above; conditions: P. falciparum in erythrocytes, SYBR Green DNA, 72 h; series mostly up to 12.8 µM
# In short: as §1
# DFO2036 = test: as above; conditions: P. falciparum in erythrocytes, SYBR Green DNA, 72 h; series mostly up to 12.8 µM
# In short: as §1
# DIV14 = test: as above; conditions: P. falciparum in erythrocytes, SYBR Green DNA, 72 h; series mostly up to 12.8 µM
# In short: as §1
# DIV17 = test: as above; conditions: P. falciparum in erythrocytes, SYBR Green DNA, 72 h; series mostly up to 12.8 µM
# In short: as §1
# GB4 = test: as above; conditions: P. falciparum in erythrocytes, SYBR Green DNA, 72 h; series mostly up to 12.8 µM
# In short: as §1
# HB3 = test: as above; conditions: P. falciparum in erythrocytes, SYBR Green DNA, 72 h; series mostly up to 12.8 µM
# In short: as §1
# SC27B = test: as above; conditions: P. falciparum in erythrocytes, SYBR Green DNA, 72 h; series mostly up to 12.8 µM
# In short: as §1
# W2 = test: as above; conditions: P. falciparum in erythrocytes, SYBR Green DNA, 72 h; series mostly up to 12.8 µM
# In short: as §1
# [1] = S16 Schwann cell PMP22 intronic element beta-lactamase assay (AID 624044; calls by dose curve; also: nearly all actives have a fitted effect of over 15% in size; also: potency is read from the fitted curve at half-maximal effect)
# In short: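 Rat S16 Schwann cells with beta-Lac driven by a PMP22 intronic element, compound-treated 24 h at 37 °C. LiveBLAzer FRET B/G read: 460 nm normalized to potassium clavulanate vs DMSO; 535 nm FRET as viability; concentration-effect curves classified.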
# [2] = biological target: Estrogen receptor (Homo sapiens) (UniProt P03372); test: qHTS assay for small molecule antagonists of estrogen receptor alpha signaling (AID 588513; active = well fitted curve in the direction sought with a large enough effect in the signal ratio, with a control signal flat, not every such curve was filed as active; the % refers to the signal ratio)
# Estrogen receptor (Homo sapiens), sequence (P03372 whole entry, looked up): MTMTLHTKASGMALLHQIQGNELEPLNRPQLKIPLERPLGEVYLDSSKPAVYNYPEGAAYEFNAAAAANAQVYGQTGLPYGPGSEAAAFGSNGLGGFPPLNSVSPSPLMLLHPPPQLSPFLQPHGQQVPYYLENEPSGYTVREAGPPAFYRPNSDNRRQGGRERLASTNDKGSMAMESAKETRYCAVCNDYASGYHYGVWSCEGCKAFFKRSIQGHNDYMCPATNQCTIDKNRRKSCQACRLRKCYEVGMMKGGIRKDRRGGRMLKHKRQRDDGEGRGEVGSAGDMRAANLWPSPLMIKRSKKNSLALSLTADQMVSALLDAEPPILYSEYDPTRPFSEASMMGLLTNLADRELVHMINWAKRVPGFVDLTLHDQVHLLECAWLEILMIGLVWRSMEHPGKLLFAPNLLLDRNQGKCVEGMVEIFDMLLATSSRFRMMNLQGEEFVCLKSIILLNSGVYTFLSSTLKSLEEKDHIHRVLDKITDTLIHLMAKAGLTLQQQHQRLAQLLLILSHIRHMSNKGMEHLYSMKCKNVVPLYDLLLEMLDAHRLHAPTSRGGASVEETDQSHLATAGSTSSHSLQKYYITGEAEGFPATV
# In short: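 ER-alpha-UAS-bla GripTite HEK 293 cells in 2% charcoal/dextran-treated FBS medium; compounds titrated (1:2, duplicate), then stimulated with 0.5 nM 17-beta-estradiol for 18 h at 37C. CCF4 beta-lactamase fluorescence; Hill-fit IC50 and efficacy.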
# [3] = biological target: Estrogen receptor (Homo sapiens) (UniProt P03372); test: qHTS assay for small molecule agonists of estrogen receptor alpha signaling (AID 588514; calls by dose curve; also: nearly all actives have a fitted effect of over 70% in size)
# In short: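 ER-alpha-UAS-bla GripTite HEK 293 cells in medium with 2% charcoal/dextran-treated FBS were treated with compound titrations at 37 C for 18 hrs; beta-lactamase reporter read by CCF4 fluorescence after 2 hrs at RT.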
# [4] = qHTS assay for small molecule antagonists of peroxisome proliferator-activated receptor delta signaling (AID 588535; active = well fitted inhibition curve with a large enough effect in the signal ratio, with a control signal flat, not every such curve was filed as active; the % refers to the signal ratio;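 as to max response: cells co-treated with a PPAR-delta agonist as stimulator during compound exposure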); conditions: HEK293T PPARd-UAS-bla, beta-lactamase FRET ratio, 18 h; 460 nm channel
# In short: (§2)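 Cell-based beta-lactamase assay in antagonist mode: 4000 HEK293T PPAR-delta-UAS-bla cells per well, 5 hr preincubation then 18 hr compound incubation at 37 C. IC50 obtained by Hill equation fitting.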
# [5] = biological target: Peroxisome proliferator-activated receptor delta (Homo sapiens) (UniProt Q03181); test: as above
# Peroxisome proliferator-activated receptor delta (Homo sapiens), sequence (Q03181 whole entry, looked up): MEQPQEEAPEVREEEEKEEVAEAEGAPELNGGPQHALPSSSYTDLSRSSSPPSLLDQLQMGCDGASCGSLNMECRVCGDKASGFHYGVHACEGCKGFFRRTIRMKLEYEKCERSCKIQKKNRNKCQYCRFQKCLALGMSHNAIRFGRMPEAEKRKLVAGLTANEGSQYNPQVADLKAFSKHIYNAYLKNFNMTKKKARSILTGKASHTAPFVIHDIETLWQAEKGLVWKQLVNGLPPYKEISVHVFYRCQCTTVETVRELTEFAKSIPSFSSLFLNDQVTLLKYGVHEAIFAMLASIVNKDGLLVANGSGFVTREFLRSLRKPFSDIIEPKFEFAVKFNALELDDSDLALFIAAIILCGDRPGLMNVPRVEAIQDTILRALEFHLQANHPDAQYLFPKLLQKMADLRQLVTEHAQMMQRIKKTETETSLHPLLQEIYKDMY
# In short: as §2
# [6] = biological target: Peroxisome proliferator-activated receptor gamma (Homo sapiens) (UniProt P37231); test: qHTS assay for small molecule agonists of peroxisome proliferator-activated receptor gamma signaling (AID 588536; active = well fitted curve in the direction sought with a large enough effect in the signal ratio, with a control signal flat, not every such curve was filed as active; the % refers to the signal ratio)
# Peroxisome proliferator-activated receptor gamma (Homo sapiens), sequence (P37231 whole entry, looked up): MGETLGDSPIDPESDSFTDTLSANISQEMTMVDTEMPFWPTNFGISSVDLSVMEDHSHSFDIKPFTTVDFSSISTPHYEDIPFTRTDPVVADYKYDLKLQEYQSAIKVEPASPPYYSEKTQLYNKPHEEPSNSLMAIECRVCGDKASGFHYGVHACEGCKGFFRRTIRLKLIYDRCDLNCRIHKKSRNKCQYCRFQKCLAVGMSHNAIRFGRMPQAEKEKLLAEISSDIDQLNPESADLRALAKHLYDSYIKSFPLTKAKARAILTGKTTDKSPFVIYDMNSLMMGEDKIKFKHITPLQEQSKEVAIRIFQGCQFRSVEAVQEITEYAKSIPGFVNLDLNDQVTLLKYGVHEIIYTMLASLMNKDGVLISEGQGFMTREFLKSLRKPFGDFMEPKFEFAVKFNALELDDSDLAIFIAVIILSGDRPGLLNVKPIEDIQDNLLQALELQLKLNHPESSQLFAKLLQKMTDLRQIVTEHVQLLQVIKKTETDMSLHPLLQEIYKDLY
# In short: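 PPAR-gamma-UAS-bla HEK293 cells in medium with 1% charcoal/dextran-treated FBS were exposed to compounds for 16 h at 37 C. Beta-lactamase activity was read with CCF4 substrate (405 nm excitation, 460/530 nm emission).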
# [7] = biological target: Peroxisome proliferator-activated receptor gamma (Homo sapiens) (UniProt P37231); test: qHTS assay for small molecule antagonists of peroxisome proliferator-activated receptor gamma signaling (AID 588537; active = well fitted inhibition curve with a large enough effect in the signal ratio, with a control signal flat, not every such curve was filed as active; the % refers to the signal ratio;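 also: reporter cells co-stimulated with 50 nM rosiglitazone agonist during compound treatment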)
# In short: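 Inhibitors of agonist-stimulated UAS-bla reporter activity were sought in HEK293 cells; rosiglitazone (50 nM) defined full signal and DMSO baseline. Curves fitted to Hill model gave IC50 and efficacy.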
# [8] = biological target: Vitamin D3 receptor (Homo sapiens) (UniProt P11473); test: qHTS assay for small molecule antagonists of vitamin D receptor signaling (AID 588541; calls by dose curve;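 also: receptor activated by calcitriol during compound treatment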)
# Vitamin D3 receptor (Homo sapiens), sequence (P11473 whole entry, looked up): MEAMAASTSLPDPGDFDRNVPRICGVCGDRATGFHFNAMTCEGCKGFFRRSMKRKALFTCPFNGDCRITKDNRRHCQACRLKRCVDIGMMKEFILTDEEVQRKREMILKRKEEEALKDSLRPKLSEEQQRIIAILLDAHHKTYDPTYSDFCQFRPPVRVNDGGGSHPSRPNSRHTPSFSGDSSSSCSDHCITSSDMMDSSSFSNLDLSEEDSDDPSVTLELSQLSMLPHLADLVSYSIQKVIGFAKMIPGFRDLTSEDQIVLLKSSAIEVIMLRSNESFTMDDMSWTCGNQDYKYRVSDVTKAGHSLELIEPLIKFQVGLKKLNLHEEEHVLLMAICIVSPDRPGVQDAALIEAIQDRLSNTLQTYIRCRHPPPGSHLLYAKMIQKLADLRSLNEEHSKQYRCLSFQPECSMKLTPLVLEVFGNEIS
# In short: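 Antagonist-mode beta-lactamase reporter assay: HEK293T VDR-UAS-bla cells were exposed to titrated compound alongside 1-alpha,25-dihydroxyvitamin D3 at 3 nM final for 16 h. Values were normalized to the 50 nM agonist control and DMSO basal, with IC50 and efficacy from Hill equation fits.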
# [9] = biological target: Vitamin D3 receptor (Homo sapiens) (UniProt P11473); test: qHTS assay for small molecule agonists of vitamin D receptor signaling (AID 588543; calls by dose curve)
# In short: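 VDR-UAS-bla HEK293T cells, 2000/well, 2% charcoal-stripped FBS; compound titration 16 h at 37 C; CCF4 beta-lactamase ratio read. Normalized to 50 nM 1-alpha,25-dihydroxyvitamin D3 (100%) and DMSO; Hill fit gives EC50, efficacy.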
smiles,measurement,setting,value
CC1(C)S[C@H]2C(NC(=O)[C@@H](N)c3ccc(O)cc3)C(=O)N2[C@@H]1C(=O)O (stereo partly specified),Potency,7G8,inactive
same,Potency,CP215,inactive
same,Potency,CP247,inactive
same,Potency,CP297,inactive
same,Potency,DFO2036,inactive
same,Potency,DIV14,inactive
same,Potency,DIV17,inactive
same,Potency,GB4,inactive
same,Potency,HB3,inactive
same,Potency,SC27B,inactive
same,Potency,W2,inactive
CCOC(=O)C1=CC(OC(CC)CC)C(NC(C)=O)C(N)C1 (stereo unspecified),Potency,[1],inactive
same,Potency,CP215,inactive
same,Potency,CP247,inactive
same,Potency,DFO2036,inactive
same,Potency,HB3,inactive
same,Potency,SC27B,inactive
same,Potency,W2,6750 nM (active)
CO[C@]12C(COC(N)=O)C3=C(C(=O)C(C)=C(N)C3=O)N1CC1NC12 (stereo partly specified),Potency,[1],8910 nM (active)
same,Potency,7G8,708 nM (active)
same,Potency,CP247,1410 nM (active)
same,Potency,HB3,1000 nM (active)
same,Potency,SC27B,1000 nM (active)
CC(=O)OC1CCC2C3CCc4cc(O)ccc4C3CCC12C (stereo unspecified),Potency,CP215,inactive
same,Potency,CP247,inactive
same,Potency,CP297,inactive
same,Potency,DFO2036,inactive
same,Potency,DIV14,inactive
same,Potency,DIV17,inactive
same,Potency,GB4,inactive
same,Potency,HB3,inactive
same,Potency,SC27B,inactive
C[C@@]12C=CC(=O)C=C1CCC1C3CC(O)[C@@](O)(C(=O)CO)[C@]3(C)CC(O)[C@]12F (stereo partly specified),Potency,7G8,inactive
same,Potency,CP215,inactive
same,Potency,CP247,inactive
same,Potency,CP297,inactive
same,Potency,DFO2036,inactive
same,Potency,DIV14,inactive
same,Potency,DIV17,inactive
same,Potency,GB4,inactive
same,Potency,HB3,inactive
same,Potency,SC27B,inactive
same,Potency,W2,inactive
CC(C)Oc1ccc2c(=O)cc(-c3ccccc3)oc2c1,Potency,[1],inactive
same,Potency,7G8,inactive
same,Potency,CP215,inactive
same,Potency,CP247,inactive
same,Potency,DFO2036,inactive
same,Potency,DIV14,inactive
same,Potency,DIV17,inactive
same,Potency,HB3,inactive
same,Potency,SC27B,inactive
same,Potency,W2,47.8 nM (active)
NCC1CCC(N)C(O[C@@H]2C(O)[C@H](O[C@H]3OC(CO)C(O)C(N)C3O)[C@@H](N)C[C@H]2N)O1 (stereo partly specified),Potency,CP215,inactive
same,Potency,CP247,inactive
same,Potency,CP297,inactive
same,Potency,DFO2036,inactive
same,Potency,DIV14,inactive
same,Potency,DIV17,inactive
same,Potency,GB4,inactive
same,Potency,HB3,inactive
same,Potency,SC27B,inactive
CC(=O)[C@]1(O)CCC2C3C=C(Cl)C4=CC(=O)C5CC5[C@@]4(C)C3CC[C@]21C (stereo partly specified),Potency,[1],inactive
same,Potency,CP215,inactive
same,Potency,CP297,inactive
same,Potency,DIV14,inactive
same,Potency,DIV17,inactive
same,Potency,GB4,inactive
same,Potency,HB3,inactive
same,Potency,SC27B,inactive
same,Potency,W2,inactive
CC1C2CCC3C4CC=C5CC(N(C)C)CC[C@@]5(C)C4CC[C@@]32CN1C (stereo partly specified),Potency,CP215,inactive
same,Potency,CP247,inactive
same,Potency,CP297,inactive
same,Potency,DFO2036,inactive
same,Potency,DIV14,inactive
same,Potency,DIV17,inactive
same,Potency,GB4,inactive
same,Potency,HB3,inactive
same,Potency,SC27B,inactive
CC(=O)N[C@@H]1C(O)OC(CO)C(O)C1O (stereo partly specified),Potency,[1],inactive
same,Potency,CP215,inactive
same,Potency,CP247,inactive
same,Potency,CP297,inactive
same,Potency,DFO2036,inactive
same,Potency,DIV17,inactive
same,Potency,SC27B,inactive
same,Potency,W2,inactive
COc1c(Cl)ccc(Cl)c1C(=O)O,outcome,[2],inactive
same,outcome,[3],inactive
same,max response,[4],-7.82%
same,outcome,[5],inactive
same,outcome,[6],inactive
same,outcome,[7],inactive
same,outcome,[8],inactive
same,outcome,[9],inactive
